Experimental data taken from PubChem BioAssay (Tox21).
Values joined by “and” are separate entries in the source; they are usually repeats but may differ in a detail not shown here. Equal values may be shown once. Results filed as inconclusive are left out. Entries that show only a call come without a potency. More than one record can exist for a structure, and the calls need not agree. Active and inactive are the calls of the source. Unless noted, calls follow the shape of the dose curve; as a rule, active = well fitted curve in the direction sought with a large enough effect in the repeat runs; inconclusive = weak or mixed curves; inactive = no such curve, though single readings can be large; an effect the other way counts as inactive or inconclusive.

Tests used:
[1] = qHTS assay to identify small molecule antagonists of the estrogen related receptor (ERR) signaling pathway from Tox21 library - cell viability counter screen (AID 1224834); also: nearly all actives have a fitted effect of over 30% in size; also: potency is read from the fitted curve at half-maximal effect
Summary of the method: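 Seeded ERR cells were rested 6 h at 37 C/5% CO2 before compounds, positive and negative controls or DMSO were added. Incubation continued for 17.5 h, and viability was then quantified by CellTiter-Fluor fluorescence.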

[2] = biological target: Luciferin 4-monooxygenase (Photinus pyralis) (UniProt P08659); experiment: qHTS assay to identify small molecule inhibitors of firefly luciferase (AID 1224835); also: series mostly up to about 120 µM; nearly all actives have a fitted effect of over 25% in size
Chain of Luciferin 4-monooxygenase (Photinus pyralis) (P08659 whole entry, looked up): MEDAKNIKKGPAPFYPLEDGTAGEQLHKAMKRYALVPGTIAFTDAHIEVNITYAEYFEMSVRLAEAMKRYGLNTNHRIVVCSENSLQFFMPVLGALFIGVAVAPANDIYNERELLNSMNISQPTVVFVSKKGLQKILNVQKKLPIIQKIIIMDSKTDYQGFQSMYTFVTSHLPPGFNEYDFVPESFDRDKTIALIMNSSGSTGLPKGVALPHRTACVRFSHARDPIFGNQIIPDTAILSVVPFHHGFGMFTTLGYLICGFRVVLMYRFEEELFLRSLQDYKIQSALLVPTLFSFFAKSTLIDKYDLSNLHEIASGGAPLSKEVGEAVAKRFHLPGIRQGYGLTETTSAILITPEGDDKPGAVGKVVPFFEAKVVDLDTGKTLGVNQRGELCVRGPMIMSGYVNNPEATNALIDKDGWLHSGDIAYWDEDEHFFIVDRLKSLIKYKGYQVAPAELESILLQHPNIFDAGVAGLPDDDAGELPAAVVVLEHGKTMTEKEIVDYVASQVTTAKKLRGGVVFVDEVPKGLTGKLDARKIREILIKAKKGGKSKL
Summary of the method: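 Quantitative HTS format; KM concentrations of both substrates. Purified P. pyralis FLuc activity quantified from luminescence images.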

[3] = qHTS assay to identify small molecule agonists of the constitutive androstane receptor (CAR) signaling pathway - cell viability counter screen (AID 1224836); also: nearly all actives have a fitted effect of over 45% in size; also: potency is read from the fitted curve at half-maximal effect
Summary of the method: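 Using CellTiter-Fluor, viability of HepG2 cells harbouring hCAR and CYP2B6-2.2kb was measured following 23 h incubation with a 15-concentration compound series plus PK11195 (0.75 uM final).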

[4] = qHTS assay to identify small molecule antagonists of the constitutive androstane receptor (CAR) signaling pathway - cell viability counter screen (AID 1224837); also: nearly all actives have a fitted effect of over 45% in size; also: potency is read from the fitted curve at half-maximal effect
Summary of the method: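 To flag cytotoxic false antagonists, HepG2 hCAR/CYP2B6-2.2kb cells were treated 23 hr with 15-concentration compound series and 50 nM CITCO at 37 C/5% CO2; CellTiter-Fluor fluorescence was the measured end point.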

[5] = biological target: Nuclear receptor subfamily 1 group I member 3 (Homo sapiens) (UniProt Q14994); experiment: qHTS assay to identify small molecule antagonists of the constitutive androstane receptor (CAR) signaling pathway (AID 1224838);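 also: HepG2 cells stably expressing hCAR with CYP2B6 luciferase reporter stimulated by CITCO; nearly all actives have a fitted effect of over 40% in size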; also: potency is read from the fitted curve at half-maximal effect
Chain of Nuclear receptor subfamily 1 group I member 3 (Homo sapiens) (Q14994 whole entry, looked up): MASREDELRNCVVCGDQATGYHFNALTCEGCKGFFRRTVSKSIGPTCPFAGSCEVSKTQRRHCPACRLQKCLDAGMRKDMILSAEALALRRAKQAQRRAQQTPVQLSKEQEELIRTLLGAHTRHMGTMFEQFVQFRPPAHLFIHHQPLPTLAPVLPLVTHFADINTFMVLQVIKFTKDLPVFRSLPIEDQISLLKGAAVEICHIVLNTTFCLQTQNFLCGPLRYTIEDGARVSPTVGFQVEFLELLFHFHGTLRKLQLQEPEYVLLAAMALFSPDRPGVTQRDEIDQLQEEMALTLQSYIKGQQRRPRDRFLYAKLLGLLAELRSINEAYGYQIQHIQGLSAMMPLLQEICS
Summary of the method: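 Human hepatoma HepG2 cells expressing hCAR and a CYP2B6 promoter (2.2 kb) luciferase construct; compound titration (15 points) with 50 nM CITCO final, 24 h at 37 C/5% CO2; luminescence via ONE-Glo after 30 min at room temperature.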

[6] = biological target: Nuclear receptor subfamily 1 group I member 3 (Homo sapiens) (UniProt Q14994); experiment: qHTS assay to identify small molecule agonists of the constitutive androstane receptor (CAR) signaling pathway (AID 1224839);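 also: HepG2 cells stably carrying human CAR and a CYP2B6 luciferase reporter; series mostly up to about 92 µM; nearly all actives have a fitted effect of over 15% in size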
Summary of the method: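 Double-stable HepG2 cells (hCAR, CYP2B6-2.2kb) seeded 4 h before compound addition. Exposure 24 h with 0.75 uM PK11195 final. Luciferase detected by ONE-Glo.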

[7] = qHTS assay to identify small molecule antagonists of the estrogen related receptor signaling pathway with the pleiotropic PPARgamma coactivator (PGC) from Tox21 10K library - cell viability counter screen (AID 1224840; active = well fitted cell-killing curve with a large enough effect in the repeat runs, not every such curve was filed as active; also: nearly all actives have a fitted effect of over 40% in size; also: potency is read from the fitted curve at half-maximal effect)
Summary of the method: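 Seeded PGC/ERR cells (2,000/well, 6 h, 37 C/5% CO2) get compound by pin tool; 17.5 h incubation at 37 C; CellTiter-Fluor added, 30 min, fluorescence measured.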

[8] = qHTS assay to identify small molecule antagonists of the estrogen related receptor signaling pathway with the pleiotropic PPARgamma coactivator (PGC) from Tox21 10K library (AID 1224841; call rule not given here; also: actives are mostly falling curves and most rising ones were filed inactive; nearly all actives have a fitted effect of over 50% in size; also: potency is read from the fitted curve at half-maximal effect)
Summary of the method: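 Test chemicals dissolved in DMSO were applied to pre-incubated (6 h) PGC/ERR cells at 2,000 cells/well for an 18 h, 37 C treatment; reporter luminescence was then read using One-Glo.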

[9] = biological target: Thyrotropin receptor (Homo sapiens) (UniProt P16473); experiment: qHTS assay to identify small molecule agonists of the thyroid stimulating hormone receptor (TSHR) signaling pathway (AID 1224843; calls by dose curve; also: nearly all actives have a fitted effect of over 45% in size)
Chain of Thyrotropin receptor (Homo sapiens) (P16473 whole entry, looked up): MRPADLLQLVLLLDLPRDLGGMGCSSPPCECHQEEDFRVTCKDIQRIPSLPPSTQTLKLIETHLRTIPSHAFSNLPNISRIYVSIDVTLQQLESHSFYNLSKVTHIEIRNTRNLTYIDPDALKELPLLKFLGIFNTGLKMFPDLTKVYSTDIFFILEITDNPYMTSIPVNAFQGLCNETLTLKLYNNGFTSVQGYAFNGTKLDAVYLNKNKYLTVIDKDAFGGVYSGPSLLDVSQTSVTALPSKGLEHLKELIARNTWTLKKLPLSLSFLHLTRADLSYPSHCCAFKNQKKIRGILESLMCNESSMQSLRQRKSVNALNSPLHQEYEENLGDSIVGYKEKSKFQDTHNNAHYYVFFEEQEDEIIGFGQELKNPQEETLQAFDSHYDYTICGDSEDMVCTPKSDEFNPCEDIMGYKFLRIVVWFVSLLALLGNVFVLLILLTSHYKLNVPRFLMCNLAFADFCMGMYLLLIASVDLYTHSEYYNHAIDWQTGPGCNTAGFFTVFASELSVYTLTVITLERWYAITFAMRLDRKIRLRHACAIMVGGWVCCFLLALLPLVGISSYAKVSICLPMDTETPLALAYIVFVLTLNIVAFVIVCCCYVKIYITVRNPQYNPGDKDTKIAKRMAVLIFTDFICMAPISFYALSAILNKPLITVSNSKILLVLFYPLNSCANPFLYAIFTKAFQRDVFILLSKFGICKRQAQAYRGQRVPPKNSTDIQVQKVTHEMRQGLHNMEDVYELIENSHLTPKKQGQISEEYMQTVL
Summary of the method: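 Compounds are titrated over 15 concentrations, in triplicate, onto TSHR-HEK293 cells seeded at 800/well. Plates sit 30 min at room temperature before cAMP-d2 and anti-cAMP cryptate are added; signal is read after a further hour.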

[10] = qHTS assay to identify small molecule agonists of the estrogen related receptor signaling pathway with the pleiotropic PPARgamma coactivator (PGC) from Tox21 10K library (AID 1224842); also: nearly all actives have a fitted effect of over 15% in size
Summary of the method: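 PGC/ERR reporter cells (NTP line) were seeded 2,000 per well, rested 6 h at 37 C/5% CO2, then pin-dosed with compounds in DMSO for 18 h at 37 C; luciferase read by One-Glo luminescence after 30 min at room temperature.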

SMILES	Potency [1]	Potency [2]	Potency [3]	Potency [4]	Potency [5]	Potency [6]	Potency [7]	Potency [8]	Potency [9]	Potency [10]
O=C(O)CCc1ccccc1	inactive	inactive	inactive	inactive	inactive	inactive	inactive	inactive	inactive	–
C=CC(=O)OCCCCCCCC	inactive	inactive	inactive	inactive	inactive	inactive	inactive	13.7 µM (active)	inactive	–
CCn1cc(C(=O)O)c(=O)c2cc(F)c(N3CCNC(C)C3)c(F)c21 (centres undefined)	inactive	inactive	inactive	inactive	inactive	inactive	inactive	inactive	inactive	–
CO[Si](OC)(OC)c1ccccc1	inactive	inactive	inactive	inactive	inactive	inactive	inactive	inactive	inactive	inactive
CC[C@H]1CN2CCc3cc(OC)c(OC)cc3[C@@H]2C[C@@H]1C[C@H]1NCCc2cc(OC)c(OC)cc21	15.4 nM (active) and 84.1 nM (active)	inactive	24.4 nM (active) and 150 nM (active)	27.4 nM (active) and 133 nM (active)	54.6 nM (active) and 237 nM (active)	inactive	24.4 nM (active) and 168 nM (active)	–	–	–
CCCCN(CCO)CCCC	inactive	inactive	inactive	inactive	inactive	inactive	inactive	inactive	inactive	inactive
CCCCOCCOC(=O)c1ccccc1C(=O)OCCOCCCC	inactive	inactive	inactive	inactive	inactive	inactive	inactive	16.9 µM (active) and inactive	inactive	inactive
NC(N)=NC(=O)Cc1c(Cl)cccc1Cl	inactive	inactive	inactive	inactive	inactive	inactive	inactive	inactive	inactive	inactive
OCC(CO)N[C@H]1C[C@](O)(CO)[C@@H](O)[C@H](O)[C@H]1O	inactive	inactive	inactive	inactive	inactive	inactive	inactive	inactive	inactive	inactive
CC1COC(=O)O1 (centres undefined)	inactive	inactive	inactive	inactive	inactive	inactive	inactive	inactive	inactive	–
O=C(O)c1cc(Cl)cc(Cl)c1	inactive	inactive	inactive	inactive	inactive	inactive	inactive	inactive	inactive	inactive
CN1C(=O)c2ccc([N+](=O)[O-])cc2C1=O	inactive	inactive	inactive	inactive	inactive	inactive	inactive	inactive	inactive	–
CC[C@@H](N)CO	inactive	inactive	inactive	inactive	inactive	inactive	inactive	inactive	inactive	inactive
O=Cc1ccc(Cl)cc1	inactive	inactive	inactive	inactive	inactive	inactive	inactive	inactive	inactive	inactive
CNC1(C)C2CCC(C2)C1(C)C (centres undefined)	inactive	inactive	inactive	inactive	inactive	inactive	inactive	inactive	inactive	inactive
CC1=C(C=O)C(C)(C)CC=C1	inactive	inactive	inactive	inactive	inactive	inactive	inactive	inactive	inactive	–
C#CC(C)(CC)OC(=O)c1ccccc1C(=O)O (centres undefined)	inactive	inactive	inactive	inactive	inactive	inactive	inactive	inactive	inactive	–
C1COC(NC(C2CC2)C2CC2)=N1	inactive	inactive	inactive	inactive	inactive	inactive	inactive	inactive	inactive	inactive
CCC(C)(Oc1ccc(C2(c3ccc(OC(C)(CC)C(=O)O)cc3)CCCCC2)cc1)C(=O)O (centres undefined)	inactive	inactive	inactive	inactive	inactive	inactive	inactive	inactive	inactive	–
